“And” between values parts separate entries of the source, which are not always exact repeats. Equal entries are not always repeated. A number with no mark means an inactive call. Calls follow the shape of the full dose curve.
Potency is read from the fitted curve at half-maximal effect.

Glucocorticoid receptor (Homo sapiens), sequence (P04150 whole entry, looked up): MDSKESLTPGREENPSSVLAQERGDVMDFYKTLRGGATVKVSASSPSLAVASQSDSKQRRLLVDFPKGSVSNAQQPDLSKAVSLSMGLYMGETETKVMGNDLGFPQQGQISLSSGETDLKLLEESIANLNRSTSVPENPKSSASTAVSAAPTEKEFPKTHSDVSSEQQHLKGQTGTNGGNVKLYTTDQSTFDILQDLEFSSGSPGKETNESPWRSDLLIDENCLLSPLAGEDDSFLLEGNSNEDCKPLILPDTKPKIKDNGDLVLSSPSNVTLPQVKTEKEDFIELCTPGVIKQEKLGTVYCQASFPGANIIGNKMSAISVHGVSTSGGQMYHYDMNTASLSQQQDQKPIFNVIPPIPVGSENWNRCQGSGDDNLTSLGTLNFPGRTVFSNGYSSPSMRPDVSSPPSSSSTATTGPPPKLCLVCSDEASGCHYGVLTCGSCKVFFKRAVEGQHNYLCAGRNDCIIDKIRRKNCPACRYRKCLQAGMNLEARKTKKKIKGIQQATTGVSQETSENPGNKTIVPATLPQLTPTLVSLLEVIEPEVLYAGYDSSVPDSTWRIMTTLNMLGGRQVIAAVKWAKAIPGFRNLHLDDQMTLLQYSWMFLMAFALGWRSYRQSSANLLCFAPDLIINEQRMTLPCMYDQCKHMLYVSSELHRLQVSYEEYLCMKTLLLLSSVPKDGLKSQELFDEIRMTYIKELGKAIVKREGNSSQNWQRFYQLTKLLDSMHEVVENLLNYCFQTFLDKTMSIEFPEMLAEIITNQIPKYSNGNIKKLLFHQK

This assay concerns the target Glucocorticoid receptor (Homo sapiens) (UniProt P04150). Description: GR-EFC Redistribution (AID 451). Conditions: CHO-K1 GR-EFC translocation, beta-gal luminescence, 2 h. The source says:
NIH Molecular Libraries Screening Centers Network [MLSCN]
NIH Chemical Genomics Center [NCGC]
The glucocorticoid receptor (GR) is a cytoplasmic receptor that belongs to the nuclear receptor family of ligand-dependent transcription factors. Upon glucocorticoid binding to its receptor, the glucocorticoid-GR complex translocates into the nucleus, where it binds as a dimer to specific DNA sequences (glucocorticoid response elements), enhancing or suppressing transcription of a wide variety of glucocorticoid-responsive genes. In addition to their important roles in normal physiology and metabolism, glucocorticoids are administered exogenously as treatments for a wide variety of allergic, autoimmune, and neoplastic conditions. Identification of compounds that modulate aspects of GR signalling would be useful in dissecting glucocorticoid response pathways as well as developing GR modulators with more targeted clinical effects.
Traditionally, GR modulators have been identified using receptor binding or direct transactivation assays. However, assays for glucocorticoid-dependent nuclear translocation can also be used to screen for compounds affecting GR signaling.
Immunocytochemical staining has been used to assay for GR translocation, but is not suitable for high throughout screening due to the multiple reagent addition and wash steps required. Recently, a novel cell-based GR assay in Enzyme Fragment Complementation (EFC) format was developed by DiscoveRx (Fremont, CA). The assay uses EFC of b-galactosidase (b-gal) as an indicator of GR-translocation in engineered CHO-K1 biosensor cells. The enzyme acceptor (EA) fragment of b-gal resides in the nucleus , as designed through the use of a proprietary set of sequence additions and modifications. The small peptide enzyme donor (ED) fragment of b-gal is fused directly to the C-terminus of GR, and is localized in the cytoplasm is the absence of receptor signaling. Upon binding to a GR ligand, the complex translocates to the nucleus, where intact enzyme activity is restored by complementation and b-gal activity is detected. We optimized this GR-EFC assay in homogenous 1536-well plate assay format for high throughput screening.
NCGC Assay Protocol Summary:
CHO-K1 cells stably expressing NLS-enzyme acceptor fragment (EA) of b-gal and GR-enzyme donor (ED) fragment of b-gal were maintained in F12 medium (Invitrogen, Carlsbad, CA) at 37 Celsius degrees under a humidified atmosphere containing 5% CO2 and 95% air. The medium contained 10% FBS, 2 mM L-glutamine, 50 U/ml penicillin 50 ug/ml streptomycin, and 250 ug/ml hygromycin and 500 ug/ml G418 (Invitrogen).
GR-translocation was measured beta-gal enzyme activity using the PathHunter Detection Kit containing cell membrane permeablizing reagent and beta-gal substrate (DiscoveRx, Fremont, CA). All compounds were screened as titrations from 0.6 nM to 46 uM final concentration. The assay was performed in 1536-well format as follows:
5 uL cell suspension (1,000 cells)/well
Incubation at 37 Celsius degrees for two hours
1.25 uL 1X detection buffer from the kit supplied by DiscoveRx
Incubation at room temperature for one hour
Read plate in luminescence mode in ViewLux plate reader (PerkinElmer)
Keywords: NIH Roadmap, MLSCN, MLI, MLSMR, GR-EFC, GREFC, qHTS, NCGC
Regarding `CC[C@H](NC(=O)c1c(C)c(-c2ccccc2)nc2ccccc12)c1ccccc1`, the Potency was more than 46 µM.

Take `NC(=O)CNCCC(c1ccccc1)c1ccccc1`: the Potency was more than 46 µM.

`CN1CCc2cc(Cl)c(O)cc2[C@@H](c2ccccc2)C1`: the Potency was more than 46 µM.

On to `CCCn1c(=O)c2[nH]c(-c3ccc(S(=O)(=O)O)cc3)nc2n(CCC)c1=O`, for which the Potency is more than 46 µM.

Consider `O=C(O)c1ccccc1Nc1ccccc1`, for which the Potency is more than 46 µM.

Regarding `COc1ccccc1N1CCN(CCCCNC(=O)c2ccc3ccccc3c2)CC1`, the Potency is > 46 µM and > 20.6 µM.

In the case of `Cc1nc(N=Nc2cc(S(=O)(=O)O)c3cc([N+](=O)[O-])cc(S(=O)(=O)O)c3c2)c(COP(=O)(O)O)c(C=O)c1O`, the Potency was more than 46 µM.

In the case of `Nc1ncnc2c1c(-c1ccc(Oc3ccccc3)cc1)cn2C1CCCC1`, the Potency is more than 46 µM.

For `O=c1[nH]c2cc(Cl)ccc2c(O)c1-c1ccc(Oc2ccccc2)cc1`, the Potency is more than 46 µM.

For the compound `C=C1C(=O)O[C@@H]2[C@H]3O[C@]3(C)CCC=C(C)CC[C@@H]12`, the Potency is more than 46 µM.

In the case of `N[C@H](C(=O)O)c1cc(O)cc(O)c1`, the Potency is more than 46 µM.

Consider `O=C(c1ccc2c(c1)OCCO2)N1CCCCC1`, for which the Potency was more than 46 µM.

Consider `CCCc1c(OCCCOc2ccc(OCC(=O)O)cc2)ccc(C(C)=O)c1O`, for which the Potency is more than 46 µM.

For the compound `Nc1nc2ccc(Cl)cc2c2nc(-c3ccco3)nn12`, the Potency was more than 46 µM.

Take `Cc1nc(N=Nc2ccc(C(=O)O)cc2)c(COP(=O)(O)O)c(C=O)c1O`: the Potency is more than 46 µM.

With `NC(N)=NC(N)=Nc1ccccc1`, the Potency was more than 46 µM.

Regarding `CN(C)CCCc1cc(C(=O)Nc2ccc(-c3ccncc3)cc2)ccc1O`, the Potency is more than 46 µM.

Turning to `Nc1ccc(N2C(=O)c3ccccc3C2=O)c(Cl)c1`, the Potency was more than 46 µM.

Consider `NCCS(=O)O`, for which the Potency was more than 46 µM.

Consider `NCCCNCCCCNCCCN`, for which the Potency was more than 46 µM.

In the case of `CNC(=O)c1cc2c(cn1)[nH]c1ccccc12`, the Potency was more than 46 µM.

With `C[C@H](O)C(=O)C1=Nc2c(nc(N)[nH]c2=O)NC1`, the Potency is more than 46 µM.

Regarding `CCCC(=O)NCCc1c2n(c3ccc(OC)cc13)CCCc1ccccc1-2`, the Potency was more than 46 µM.

`CCCc1c(-c2ccc(O)cc2)nn(-c2ccc(O)cc2)c1-c1ccc(O)cc1`: the Potency is more than 46 µM.

For `NC(=O)c1ccccc1`, the Potency was more than 46 µM.

Consider `CC(N)=O`, for which the Potency is more than 46 µM.

`NS(=O)(=O)c1cccc2c1c([N+](=O)[O-])cc1nc(O)c(O)nc12`: the Potency was more than 46 µM.

As for `CC(=O)C(C)=O`, the Potency was more than 46 µM.

`N[C@@H](CS(=O)O)C(=O)O`: the Potency was more than 46 µM.

As for `O=[N+]([O-])c1cccc2c(Br)[nH]nc12`, the Potency is more than 46 µM.

In the case of `O=C(O)C1=CCNCC1`, the Potency was more than 46 µM.

Turning to `O=[N+]([O-])c1cccc2cn[nH]c12`, the Potency was more than 46 µM.

Turning to `O=C(O)c1cc(=O)cc(C(=O)O)[nH]1`, the Potency was more than 46 µM.

Regarding `N#CC(C#N)=C(N)/C(C#N)=C/c1ccc(O)cc1`, the Potency was more than 46 µM.

On to `COc1cc(/C=C(\C#N)C(=O)c2ccc(O)c(O)c2)cc(I)c1O`, for which the Potency was more than 46 µM.

As to `O=C1Nc2ccc(I)cc2/C1=C/c1cc(Br)c(O)c(Br)c1`, the Potency is more than 46 µM.

As for `Cn1c(=O)[nH]c2ncn(C)c2c1=O`, the Potency was more than 46 µM.

On to `CC(C)(CO)Cc1cc(C(C)(C)C)c(O)c(C(C)(C)C)c1`, for which the Potency was more than 46 µM.

As to `C#CCn1c(=O)c2c(ncn2C)n(C)c1=O`, the Potency was more than 46 µM.

On to `CCN(CC)CCCCCCCCOC(=O)c1cc(OC)c(OC)c(OC)c1`, for which the Potency was more than 46 µM.

These data come from PubChem BioAssay (NCATS).
